Source: PubChem
KDM5B inh – KDM5B demethylase inhibition; Q9UGL1; KDM5B demethylase, FDH-coupled NADH fluorescence (FDH is formaldehyde dehydrogenase); Potency, µM (top dose mostly 57.7 µM), hits mostly inhibitors; hit rate 2.6% among 220,000; AID 1347165; active = well fitted inhibition curve with a large enough effect; note: nearly all actives have a fitted effect of over 70% in size
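qHTS format, multiple compound concentrations. Buffer 50 mM HEPES pH 7.5/0.01% Tween-20; 200 nM KDM5BΔAP final; 10 min compound preincubation; substrate-mix levels 12.5 µM peptide, 25 µM α-KG, 0.25 mM NAD⁺; 30 min RT; ΔRFU.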
A number is an active result; i = inactive. This excerpt belongs to a sample that is enriched for hits.

SMILES	KDM5B inh
COCCn1c(C(=O)NCc2ccccc2)nc2ccccc2c1=O	i
CCCNc1c(NC(=O)NCCCOCC)c(=O)oc2ccccc12	i
COCCN(C)C[C@@H]1CN(c2cc(C)c3ccc(SC)cc3n2)C[C@@H]1CO	28µM
O=C(c1nc(-c2ccc(Cl)cc2Cl)c2cnccn12)N1CCOCC1	79µM
COCc1ccc2c(c1)c(OC(C)(C)C(=O)NCCN(C)C)nn2Cc1ccccc1	32µM
O=C(Nc1ccccc1)Nc1ccc([C@H]2OCC(=O)N(Cc3ccncc3)[C@@H]2CO)cc1	i
Cc1cc(-c2cnc3[nH]cc(CC(=O)NCc4cccnc4)c3c2)ccn1	i
Cc1noc(-c2cccc(F)c2)c1C(=O)NCCc1cccc(Cl)c1	i
O=C(c1nn(-c2ccccc2)c(=O)c2ccccc12)N1CCN(Cc2ccc3c(c2)OCO3)CC1	i
CC(C)OC(=O)C1=C(N)Oc2c(oc(CO)cc2=O)C1c1ccc(F)c(F)c1 (stereo not given)	i
COc1ccc(Cc2nc3ccccc3c(=O)n2N)cc1OC	i
CC(C)n1cnc(I)c1I	i
CCC1=C(C(=O)OC)C(c2cccc(C)c2)N2C(CC(=O)NCC3CC3)=CSC2=N1 (stereo not given)	i
CCOCCn1c(CN2CCN(Cc3ccccc3)CC2)nc2c1c(=O)[nH]c(=O)n2C	i
O=C(CN1CC2CC(C1)[C@H]1CCCC(=O)N1C2)N1CCN(c2ccc(F)cc2)CC1 (stereo not given in full)	i
Cc1cc(C)c2c(n1)SCC(=O)N2CC(=O)Nc1ccccc1C	i
c1ccc2c(c1)OCCOCCOCCOc1ccccc1OCCOCCOCCO2	i
Cn1c(=O)c2ccnn2c2ccc(C(=O)NCCN3CCC(N4CCCCC4)CC3)cc21	28µM
CC(C)OC(=O)c1c(-c2ccccc2)c(-c2ccccc2)nn(C)c1=O	i
O=C(O)c1cccc(COc2ccc(Cl)cc2Cl)c1	i
CN1CCN(c2nc3c(c(=O)n(C)c(=O)n3C)n2CC(=O)C23CC4CC(CC(C4)C2)C3)CC1	i
Cc1cccc(NC(=O)N2CCC(c3noc(-c4ccncc4)n3)C2)c1 (stereo not given)	i
COc1ccc(C(=O)NCc2nnc3ccc(-c4ccc(C)c(C)c4)nn23)cc1F	32µM
O=C(NCc1nnc2ccc(-c3ccccc3)nn12)c1cc(F)ccc1Cl	18µM
Fc1cc(F)cc(Cc2nc3nccc(-c4cc5ccccc5o4)n3n2)c1	i
SMILES	KDM5B inh
CC1CCc2c(sc3nnn(Cc4ccc(F)cc4)c(=O)c23)C1 (stereo not given)	i
O=C(Cc1ccc(F)cc1)NCc1nnc2c(-c3nc(C4CC4)no3)cccn12	32µM
Cc1ccc(C)c(NC(=O)C2CCCN(c3nc4ccccc4s3)C2)c1 (stereo not given)	i
CCC1(N2CCN(C(=O)c3sccc3C)CC2)CCN(S(C)(=O)=O)C1 (stereo not given)	i
O=C1CCN(C(=O)CCCc2ccccc2)CCCC(c2nc(-c3cccnc3)no2)CCN1 (stereo not given)	i
CCc1ccc(NC(=O)C2CC(=O)N(c3n[nH]c4cccc(F)c34)C2)cc1 (stereo not given)	35µM
CN1CCCC2(CCN(C(=O)CCCOc3ccccc3)C2)C1=O (stereo not given)	i
CC(C)Oc1ccc(CNC(=O)c2noc(-c3ccc[nH]c3=O)n2)cc1	i
O=C(NCc1ccccc1)N1CCCC(c2nccn2CC2CCC2)C1 (stereo not given)	i
CN1C(=O)C2(CC(=O)Nc3[nH]ncc32)c2ccccc21 (stereo not given)	i
COc1ccc(CCC(=O)N2CCC(Cc3nc(C4CC4)n[nH]3)CC2)cc1	20µM
O=C(NCC1CC1)c1noc(-c2ccc[nH]c2=O)n1	i
COc1ccc(OC)c(-c2nc(CN3CCCC(C(C)(C)O)C3)c(C)o2)c1 (stereo not given)	20µM
Cc1ccc(S(=O)(=O)NNC(=S)NCC2CCCO2)cc1 (stereo not given)	i
CC(C)c1nccn1CCCNC(=O)c1ccc(-c2ccccc2F)nc1	i
Cc1ccc(NC(=O)N2Cc3[nH]cnc3C[C@H]2c2nc(C(C)C)no2)cc1	i
CC(C)C(=O)N(C)C(c1ccccc1)c1c[nH]c2ccccc12 (stereo not given)	i
COc1ccccc1NC(=O)C1CCN(c2nc3ccccc3o2)CC1	i
O=C(Nc1cccc2c1CCCC2)N1CCCC(OCc2cccnc2)C1 (stereo not given)	i
C=CCNC(=O)C[C@@H]1CCN(S(=O)(=O)c2c(C)noc2C)C[C@@H]1CC	i
Cc1ccccc1CN1CCc2nc(C(=O)Nc3ccccc3)oc2CC1	28µM
C#CCN(C)Cc1nc(C2(O)CCN(C(=O)COC)CC2)cs1	i
Cc1cccc(N2CCN(C(=O)CN3CC4(CCCCC4)CC3=O)CC2)n1	32µM
CN(C)C[C@@H]1CN(c2ncccn2)C[C@H]1NC(=O)c1cnn(C)c1	28µM
COCCN1C(=O)[C@@H]2C[C@@H](CN2Cc2cnc3ccccc3c2)Oc2ccccc21	i
